# Assay results reported in article PMC7862700, “An all-to-all approach to the identification of sequence-specific readers for epigenetic DNA modifications on cytosine”.
# What was measured:
# Assay in all cases: DAPPL (digital affinity profiling via proximity ligation, sequencing); 10 mM Tris-HCl pH 7.5, 50 mM NaCl, 1 mM DTT, 4% glycerol, room temperature, 30 min; GST-TFs on glutathione beads, 16-mer random dsDNA library, 0.1% formaldehyde crosslink after washing; high values mean tight binding
# [1] = molecular target: T1, FLI1 (Homo sapiens, UniProt Q01543 1-452); conditions: protein: recombinant; tags: N-terminal GST; dsDNA, one strand shown
# T1 sequence: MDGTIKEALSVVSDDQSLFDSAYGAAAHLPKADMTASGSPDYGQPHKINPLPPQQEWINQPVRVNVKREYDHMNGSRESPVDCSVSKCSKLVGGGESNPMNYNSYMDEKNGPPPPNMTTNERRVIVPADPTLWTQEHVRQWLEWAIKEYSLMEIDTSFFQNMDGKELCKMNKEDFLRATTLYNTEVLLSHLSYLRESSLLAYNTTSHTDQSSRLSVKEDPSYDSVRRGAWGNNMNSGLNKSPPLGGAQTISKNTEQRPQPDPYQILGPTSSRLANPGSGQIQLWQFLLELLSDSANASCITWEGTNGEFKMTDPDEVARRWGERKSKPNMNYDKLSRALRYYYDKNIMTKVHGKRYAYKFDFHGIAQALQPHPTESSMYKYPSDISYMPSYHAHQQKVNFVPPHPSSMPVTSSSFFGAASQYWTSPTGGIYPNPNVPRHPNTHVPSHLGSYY
# How it was run: (§1)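 A tag-only sample was pooled with DNA-barcoded human transcription factors that had been expressed in yeast as GST fusions and captured on glutathione beads. The pools were incubated for 30 min at room temperature with 200 nmole of a random double-stranded 16-mer DNA library in Tris/NaCl/DTT/glycerol buffer, then washed, crosslinked with 0.1% formaldehyde, proximity-ligated (BsaI/T4 ligase, 1 h, 37 °C), PCR-amplified and sequenced on an Illumina NextSeq500. Binding signal is each hexamer's read frequency for a factor divided by its frequency for the tag-only sample.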
# [2] = molecular target: T2, ELK1 (Homo sapiens, UniProt P19419 1-428); conditions: protein: recombinant; tags: N-terminal GST; dsDNA, one strand shown
# T2 sequence: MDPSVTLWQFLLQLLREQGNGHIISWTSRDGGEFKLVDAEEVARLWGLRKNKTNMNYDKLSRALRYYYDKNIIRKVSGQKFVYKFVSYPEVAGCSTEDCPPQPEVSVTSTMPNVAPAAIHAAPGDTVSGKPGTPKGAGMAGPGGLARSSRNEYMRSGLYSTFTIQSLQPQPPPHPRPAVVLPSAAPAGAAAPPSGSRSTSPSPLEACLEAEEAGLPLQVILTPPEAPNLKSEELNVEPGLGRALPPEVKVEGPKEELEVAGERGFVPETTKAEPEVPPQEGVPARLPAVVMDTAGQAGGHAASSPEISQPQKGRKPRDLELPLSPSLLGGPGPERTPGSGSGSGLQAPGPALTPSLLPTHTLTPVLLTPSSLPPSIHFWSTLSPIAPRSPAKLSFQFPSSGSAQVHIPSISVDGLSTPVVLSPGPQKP
# How it was run: as §1
# [3] = molecular target: T3, GABPA (Homo sapiens, UniProt Q06546 1-454); conditions: protein: recombinant; tags: N-terminal GST; dsDNA, one strand shown
# T3 sequence: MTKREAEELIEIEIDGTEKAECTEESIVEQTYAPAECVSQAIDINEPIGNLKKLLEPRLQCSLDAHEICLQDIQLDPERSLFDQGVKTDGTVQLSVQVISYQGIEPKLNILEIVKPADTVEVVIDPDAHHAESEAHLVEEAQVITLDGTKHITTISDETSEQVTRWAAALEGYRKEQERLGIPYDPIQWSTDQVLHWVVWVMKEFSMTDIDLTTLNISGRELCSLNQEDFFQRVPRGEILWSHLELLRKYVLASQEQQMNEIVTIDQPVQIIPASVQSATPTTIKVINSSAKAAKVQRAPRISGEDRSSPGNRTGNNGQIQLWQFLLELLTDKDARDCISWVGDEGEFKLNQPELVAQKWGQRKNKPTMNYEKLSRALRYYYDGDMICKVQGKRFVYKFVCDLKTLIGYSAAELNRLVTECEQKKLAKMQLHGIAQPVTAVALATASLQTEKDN
# How it was run: as §1
# [4] = molecular target: T4, ERG (Homo sapiens, UniProt P11308 1-479); conditions: protein: recombinant; tags: N-terminal GST; dsDNA, one strand shown
# T4 sequence: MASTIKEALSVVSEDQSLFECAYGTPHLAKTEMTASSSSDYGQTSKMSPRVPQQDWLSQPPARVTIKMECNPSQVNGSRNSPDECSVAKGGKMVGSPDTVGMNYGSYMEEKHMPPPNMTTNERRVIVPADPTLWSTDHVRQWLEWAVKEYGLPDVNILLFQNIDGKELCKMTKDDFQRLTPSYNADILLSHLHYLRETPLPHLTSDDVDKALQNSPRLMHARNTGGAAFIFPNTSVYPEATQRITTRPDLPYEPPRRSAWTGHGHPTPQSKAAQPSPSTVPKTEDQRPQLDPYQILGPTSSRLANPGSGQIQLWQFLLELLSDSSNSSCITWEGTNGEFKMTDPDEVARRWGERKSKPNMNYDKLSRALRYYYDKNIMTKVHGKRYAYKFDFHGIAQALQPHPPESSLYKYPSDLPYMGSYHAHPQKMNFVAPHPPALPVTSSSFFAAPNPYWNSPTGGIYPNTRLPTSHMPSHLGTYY
# How it was run: as §1
# [5] = molecular target: ELF1 (Homo sapiens, UniProt P32519 1-619); conditions: protein: recombinant; tags: N-terminal GST; dsDNA, one strand shown
# ELF1, sequence (P32519 whole entry): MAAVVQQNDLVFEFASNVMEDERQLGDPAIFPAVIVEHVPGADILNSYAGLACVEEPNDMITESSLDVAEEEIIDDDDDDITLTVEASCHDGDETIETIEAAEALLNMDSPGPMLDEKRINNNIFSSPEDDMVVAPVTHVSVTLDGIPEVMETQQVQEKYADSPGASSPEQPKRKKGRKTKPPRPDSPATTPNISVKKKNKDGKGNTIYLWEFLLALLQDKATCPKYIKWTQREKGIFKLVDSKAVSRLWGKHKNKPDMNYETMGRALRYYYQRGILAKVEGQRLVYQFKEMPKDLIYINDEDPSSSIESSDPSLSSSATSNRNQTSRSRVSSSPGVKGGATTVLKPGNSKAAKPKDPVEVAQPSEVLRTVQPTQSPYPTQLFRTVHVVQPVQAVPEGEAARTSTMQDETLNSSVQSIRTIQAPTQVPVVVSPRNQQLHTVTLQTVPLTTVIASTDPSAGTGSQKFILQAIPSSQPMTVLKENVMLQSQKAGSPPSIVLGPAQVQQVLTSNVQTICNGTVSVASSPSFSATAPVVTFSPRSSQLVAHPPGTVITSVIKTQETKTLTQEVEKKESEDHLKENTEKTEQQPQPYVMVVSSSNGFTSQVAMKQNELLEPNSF
# How it was run: as §1
# [6] = molecular target: T5, EHF (Homo sapiens, UniProt Q9NZC4 1-300); conditions: protein: recombinant; tags: N-terminal GST; dsDNA, one strand shown
# T5 sequence: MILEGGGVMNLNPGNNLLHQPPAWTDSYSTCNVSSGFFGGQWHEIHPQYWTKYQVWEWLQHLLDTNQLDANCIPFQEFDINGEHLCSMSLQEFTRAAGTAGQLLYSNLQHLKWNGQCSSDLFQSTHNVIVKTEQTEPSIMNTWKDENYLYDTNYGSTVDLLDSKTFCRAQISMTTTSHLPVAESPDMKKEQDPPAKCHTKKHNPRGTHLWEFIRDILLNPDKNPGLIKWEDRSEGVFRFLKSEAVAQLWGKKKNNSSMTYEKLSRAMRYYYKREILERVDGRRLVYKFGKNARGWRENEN
# How it was run: as §1
# [7] = molecular target: SPI1 (Homo sapiens, UniProt P17947 1-270); conditions: protein: recombinant; tags: N-terminal GST; dsDNA, one strand shown
# How it was run: as §1
# [8] = molecular target: SPIB (Homo sapiens, UniProt Q01892 1-262); conditions: protein: recombinant; tags: N-terminal GST; dsDNA, one strand shown
# SPIB, sequence (Q01892 whole entry): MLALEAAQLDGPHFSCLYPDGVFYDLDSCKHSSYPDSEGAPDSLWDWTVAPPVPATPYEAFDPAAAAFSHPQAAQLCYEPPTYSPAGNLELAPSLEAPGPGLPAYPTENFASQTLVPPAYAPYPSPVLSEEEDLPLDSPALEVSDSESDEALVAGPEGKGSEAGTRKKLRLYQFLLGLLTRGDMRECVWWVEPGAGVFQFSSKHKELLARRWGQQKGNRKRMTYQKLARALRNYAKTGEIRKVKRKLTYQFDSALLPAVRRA
# How it was run: as §1
# [9] = molecular target: T6, ELK3 (Homo sapiens, UniProt P41970 1-407); conditions: protein: recombinant; tags: N-terminal GST; dsDNA, one strand shown
# T6 sequence: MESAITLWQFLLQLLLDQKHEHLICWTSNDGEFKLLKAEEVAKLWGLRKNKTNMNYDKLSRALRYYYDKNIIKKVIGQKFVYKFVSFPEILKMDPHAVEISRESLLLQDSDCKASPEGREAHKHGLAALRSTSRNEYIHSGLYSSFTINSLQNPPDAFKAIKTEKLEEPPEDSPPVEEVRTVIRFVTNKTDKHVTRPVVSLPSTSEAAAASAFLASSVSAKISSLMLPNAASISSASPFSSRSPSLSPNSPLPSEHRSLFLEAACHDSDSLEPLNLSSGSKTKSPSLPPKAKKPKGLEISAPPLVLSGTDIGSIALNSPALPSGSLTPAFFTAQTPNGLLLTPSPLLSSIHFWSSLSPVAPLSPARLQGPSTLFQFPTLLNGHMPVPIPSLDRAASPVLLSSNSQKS
# How it was run: as §1
# [10] = molecular target: T7, FEV (Homo sapiens, UniProt Q99581 1-238); conditions: protein: recombinant; tags: N-terminal GST; dsDNA, one strand shown
# T7 sequence: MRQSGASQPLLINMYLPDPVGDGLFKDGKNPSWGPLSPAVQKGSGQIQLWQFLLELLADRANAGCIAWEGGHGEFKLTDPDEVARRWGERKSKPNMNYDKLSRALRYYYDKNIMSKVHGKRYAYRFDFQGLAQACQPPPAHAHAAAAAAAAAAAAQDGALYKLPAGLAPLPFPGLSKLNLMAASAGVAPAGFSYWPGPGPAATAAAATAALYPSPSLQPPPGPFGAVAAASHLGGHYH
# How it was run: as §1
# [11] = molecular target: ETV5 (Homo sapiens, UniProt P41161 1-510); conditions: protein: recombinant; tags: N-terminal GST; dsDNA, one strand shown
# ETV5, sequence (P41161 whole entry): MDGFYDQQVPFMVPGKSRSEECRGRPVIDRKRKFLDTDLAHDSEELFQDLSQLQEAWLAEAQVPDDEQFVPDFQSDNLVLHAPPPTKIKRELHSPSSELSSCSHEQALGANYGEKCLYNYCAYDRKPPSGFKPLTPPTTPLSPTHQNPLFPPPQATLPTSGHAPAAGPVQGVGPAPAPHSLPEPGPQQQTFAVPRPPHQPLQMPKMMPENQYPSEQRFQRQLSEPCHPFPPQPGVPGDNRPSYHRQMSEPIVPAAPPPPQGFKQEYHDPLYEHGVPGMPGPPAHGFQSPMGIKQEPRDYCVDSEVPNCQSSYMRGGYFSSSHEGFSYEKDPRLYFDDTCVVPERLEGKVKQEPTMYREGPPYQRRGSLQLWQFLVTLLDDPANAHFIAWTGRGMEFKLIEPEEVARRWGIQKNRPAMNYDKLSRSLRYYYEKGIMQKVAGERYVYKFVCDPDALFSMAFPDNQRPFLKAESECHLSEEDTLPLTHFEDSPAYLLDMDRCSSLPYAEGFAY
# How it was run: as §1
# [12] = molecular target: HSF1 (Homo sapiens, UniProt Q00613 1-529); conditions: protein: recombinant; tags: N-terminal GST; chain copies: 3; dsDNA, one strand shown
# HSF1, sequence (Q00613 whole entry): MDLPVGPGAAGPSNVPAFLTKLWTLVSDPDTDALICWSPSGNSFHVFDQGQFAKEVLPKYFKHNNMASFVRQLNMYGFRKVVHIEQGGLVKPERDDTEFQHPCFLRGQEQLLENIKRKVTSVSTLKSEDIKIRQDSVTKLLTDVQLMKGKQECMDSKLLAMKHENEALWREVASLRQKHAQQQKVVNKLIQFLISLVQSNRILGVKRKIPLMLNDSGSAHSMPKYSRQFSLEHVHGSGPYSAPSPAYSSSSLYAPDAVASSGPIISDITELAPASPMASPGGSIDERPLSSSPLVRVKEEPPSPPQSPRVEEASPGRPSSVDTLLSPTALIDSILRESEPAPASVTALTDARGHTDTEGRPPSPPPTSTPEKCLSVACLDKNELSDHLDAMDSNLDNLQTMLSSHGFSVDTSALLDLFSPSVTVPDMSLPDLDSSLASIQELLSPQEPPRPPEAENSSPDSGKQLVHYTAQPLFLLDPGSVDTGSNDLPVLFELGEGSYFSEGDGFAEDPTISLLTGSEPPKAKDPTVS
# How it was run: as §1
# [13] = molecular target: T8, SPIC (Homo sapiens, UniProt Q8N5J4 1-248); conditions: protein: recombinant; tags: N-terminal GST; dsDNA, one strand shown
# T8 sequence: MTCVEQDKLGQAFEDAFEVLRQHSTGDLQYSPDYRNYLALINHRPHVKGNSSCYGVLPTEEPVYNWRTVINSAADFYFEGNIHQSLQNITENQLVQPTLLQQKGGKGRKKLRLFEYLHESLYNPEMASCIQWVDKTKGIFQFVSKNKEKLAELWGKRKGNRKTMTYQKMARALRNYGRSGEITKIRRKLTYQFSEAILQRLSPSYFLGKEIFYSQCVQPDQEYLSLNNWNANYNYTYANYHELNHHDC
# How it was run: as §1
# [14] = molecular target: ELF4 (Homo sapiens, UniProt Q99607 1-663); conditions: protein: recombinant; tags: N-terminal GST; dsDNA, one strand shown
# ELF4, sequence (Q99607 whole entry): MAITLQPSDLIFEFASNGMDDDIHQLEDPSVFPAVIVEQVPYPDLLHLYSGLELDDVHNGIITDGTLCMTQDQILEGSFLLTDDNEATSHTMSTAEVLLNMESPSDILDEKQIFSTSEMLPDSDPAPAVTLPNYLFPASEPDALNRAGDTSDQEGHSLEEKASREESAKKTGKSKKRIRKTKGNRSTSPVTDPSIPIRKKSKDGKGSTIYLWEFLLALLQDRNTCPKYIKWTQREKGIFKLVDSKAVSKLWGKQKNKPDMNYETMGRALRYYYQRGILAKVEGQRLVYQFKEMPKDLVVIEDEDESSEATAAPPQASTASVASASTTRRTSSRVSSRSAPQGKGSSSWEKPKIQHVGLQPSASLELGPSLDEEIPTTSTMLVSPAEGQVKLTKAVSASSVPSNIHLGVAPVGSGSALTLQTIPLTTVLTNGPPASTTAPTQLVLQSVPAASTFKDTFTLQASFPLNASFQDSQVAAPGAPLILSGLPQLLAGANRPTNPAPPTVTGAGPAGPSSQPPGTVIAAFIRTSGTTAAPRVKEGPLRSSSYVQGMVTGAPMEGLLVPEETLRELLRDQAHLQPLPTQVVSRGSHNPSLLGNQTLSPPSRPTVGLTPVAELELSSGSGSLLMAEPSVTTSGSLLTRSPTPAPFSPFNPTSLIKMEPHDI
# How it was run: as §1
# [15] = molecular target: T9, ELK4 (Homo sapiens, UniProt P28324-2 1-405); conditions: protein: recombinant; tags: N-terminal GST; dsDNA, one strand shown
# T9 sequence: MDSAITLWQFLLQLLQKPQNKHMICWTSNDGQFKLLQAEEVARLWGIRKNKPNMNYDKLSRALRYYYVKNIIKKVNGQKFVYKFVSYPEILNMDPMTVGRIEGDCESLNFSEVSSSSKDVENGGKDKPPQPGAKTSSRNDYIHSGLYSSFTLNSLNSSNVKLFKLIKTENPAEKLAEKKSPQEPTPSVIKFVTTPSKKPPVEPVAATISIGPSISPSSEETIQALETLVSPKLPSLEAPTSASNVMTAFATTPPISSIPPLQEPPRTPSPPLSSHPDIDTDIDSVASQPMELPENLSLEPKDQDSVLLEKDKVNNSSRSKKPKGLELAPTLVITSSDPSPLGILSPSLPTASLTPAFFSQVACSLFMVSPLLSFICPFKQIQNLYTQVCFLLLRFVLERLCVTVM
# How it was run: as §1
# [16] = molecular target: T10, ETV2 (Homo sapiens, UniProt O00321 1-342); conditions: protein: recombinant; tags: N-terminal GST; dsDNA, one strand shown
# T10 sequence: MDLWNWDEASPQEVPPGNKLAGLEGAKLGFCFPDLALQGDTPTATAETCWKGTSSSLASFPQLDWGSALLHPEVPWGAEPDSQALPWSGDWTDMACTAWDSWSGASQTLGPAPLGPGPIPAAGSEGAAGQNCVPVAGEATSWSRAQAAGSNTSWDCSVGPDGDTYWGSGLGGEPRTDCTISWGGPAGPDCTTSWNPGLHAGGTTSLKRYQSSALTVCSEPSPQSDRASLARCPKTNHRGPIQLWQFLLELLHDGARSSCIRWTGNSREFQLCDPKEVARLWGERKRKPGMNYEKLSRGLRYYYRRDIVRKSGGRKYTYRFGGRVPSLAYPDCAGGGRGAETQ
# How it was run: as §1
# [17] = molecular target: T11, ELF3 (Homo sapiens, UniProt P78545 1-371); conditions: protein: recombinant; tags: N-terminal GST; dsDNA, one strand shown
# T11 sequence: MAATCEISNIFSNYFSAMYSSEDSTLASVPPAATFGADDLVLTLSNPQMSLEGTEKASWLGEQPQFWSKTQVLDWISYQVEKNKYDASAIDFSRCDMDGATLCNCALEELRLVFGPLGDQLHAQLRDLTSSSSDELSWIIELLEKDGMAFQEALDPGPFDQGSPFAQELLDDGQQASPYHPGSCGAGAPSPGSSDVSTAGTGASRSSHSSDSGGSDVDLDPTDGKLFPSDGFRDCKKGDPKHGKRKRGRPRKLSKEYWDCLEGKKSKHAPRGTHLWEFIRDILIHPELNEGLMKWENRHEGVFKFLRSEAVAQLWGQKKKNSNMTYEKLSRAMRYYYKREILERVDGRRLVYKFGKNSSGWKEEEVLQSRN
# How it was run: as §1
# [18] = molecular target: CRX (Homo sapiens, UniProt O43186 1-299); conditions: protein: recombinant; tags: N-terminal GST; dsDNA, one strand shown
# CRX, sequence (O43186 whole entry): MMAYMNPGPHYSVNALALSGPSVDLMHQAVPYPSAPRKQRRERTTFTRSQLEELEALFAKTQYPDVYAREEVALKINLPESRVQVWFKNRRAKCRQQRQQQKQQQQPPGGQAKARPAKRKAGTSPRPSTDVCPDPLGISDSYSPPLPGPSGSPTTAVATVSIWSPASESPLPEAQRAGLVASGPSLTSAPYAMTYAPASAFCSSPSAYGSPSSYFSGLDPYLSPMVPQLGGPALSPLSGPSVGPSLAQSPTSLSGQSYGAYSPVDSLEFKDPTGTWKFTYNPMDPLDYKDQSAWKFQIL
# How it was run: as §1
# [19] = molecular target: ETV1 (Homo sapiens, UniProt P50549 1-477); conditions: protein: recombinant; tags: N-terminal GST; dsDNA, one strand shown
# ETV1, sequence (P50549 whole entry): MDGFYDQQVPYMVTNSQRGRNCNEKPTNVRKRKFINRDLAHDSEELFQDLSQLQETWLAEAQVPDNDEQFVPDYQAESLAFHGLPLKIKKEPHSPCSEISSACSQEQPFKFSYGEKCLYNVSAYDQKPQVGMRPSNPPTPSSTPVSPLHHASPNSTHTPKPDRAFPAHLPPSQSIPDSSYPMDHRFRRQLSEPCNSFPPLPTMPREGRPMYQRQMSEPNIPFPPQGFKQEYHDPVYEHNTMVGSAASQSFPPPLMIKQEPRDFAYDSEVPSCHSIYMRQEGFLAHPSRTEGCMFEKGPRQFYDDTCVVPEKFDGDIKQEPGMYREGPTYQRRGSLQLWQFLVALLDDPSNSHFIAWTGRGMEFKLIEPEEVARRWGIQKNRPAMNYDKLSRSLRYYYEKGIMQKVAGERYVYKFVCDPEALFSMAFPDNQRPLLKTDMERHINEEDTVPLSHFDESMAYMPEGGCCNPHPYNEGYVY
# How it was run: as §1
sequence,measurement,setting,value
CCGAAC,binding signal,[1],"1.26 fold enrichment (6-mer frequency, TF over GST control)"
same,binding signal,[2],"1.21 fold enrichment (6-mer frequency, TF over GST control)"
same,binding signal,[3],"1.29 fold enrichment (6-mer frequency, TF over GST control)"
same,binding signal,[4],"1.21 fold enrichment (6-mer frequency, TF over GST control)"
same,binding signal,[5],"1.26 fold enrichment (6-mer frequency, TF over GST control)"
same,binding signal,[6],"1.32 fold enrichment (6-mer frequency, TF over GST control)"
same,binding signal,[7],"1.25 fold enrichment (6-mer frequency, TF over GST control)"
same,binding signal,[8],"1.2 fold enrichment (6-mer frequency, TF over GST control)"
same,binding signal,[9],"1.33 fold enrichment (6-mer frequency, TF over GST control)"
same,binding signal,[10],"1.25 fold enrichment (6-mer frequency, TF over GST control)"
same,binding signal,[11],"1.27 fold enrichment (6-mer frequency, TF over GST control)"
same,binding signal,[12],"1.54 fold enrichment (6-mer frequency, TF over GST control)"
same,binding signal,[13],"1.32 fold enrichment (6-mer frequency, TF over GST control)"
same,binding signal,[14],"1.26 fold enrichment (6-mer frequency, TF over GST control)"
same,binding signal,[15],"1.25 fold enrichment (6-mer frequency, TF over GST control)"
same,binding signal,[16],"1.36 fold enrichment (6-mer frequency, TF over GST control)"
same,binding signal,[17],"1.25 fold enrichment (6-mer frequency, TF over GST control)"
same,binding signal,[18],"1.17 fold enrichment (6-mer frequency, TF over GST control)"
same,binding signal,[19],"1.19 fold enrichment (6-mer frequency, TF over GST control)"
